Screens (PubChem BioAssay)
HSD17B inhib – qHTS Assay for Inhibitors of HSD17B4, hydroxysteroid (17-beta) dehydrogenase 4; 7.6% of 75,000 active; AID 893, 2007; recombinant HSD17B10, NADH fluorescence kinetic; 3-hydroxyacyl-CoA dehydrogenase type-2 (Homo sapiens), Q99714; Potency, µM (series often up to 57.1 µM), for the others: at the top dose activity change, negative = inhibition, most hits filed as inhibitors;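 further: the protocol describes HADH2 (HSD17B10) and not the HSD17B4 of the title; potency means the concentration at half of the fitted maximal effect; on the % scale 0 is the no-effect control and ±100 the full control effect; nearly all actives have a fitted effect of over 70% in size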
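Activity followed as NADH fluorescence increase (ex 360, em 450 nm) every 30 seconds for 4 min, using final 90 uM beta-hydroxybutyryl CoA and 1 mM NAD+. Recombinant His-tagged enzyme, 20 nM, pH 9.0 Tris buffer, 15 min compound preincubation.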
HADH2 inh – qHTS Assay for Inhibitors of HADH2 (Hydroxyacyl-Coenzyme A Dehydrogenase, Type II); 3-hydroxyacyl-CoA dehydrogenase type-2 (Homo sapiens), Q99714; AID 886, 2007; 3.4% of 73,000 active; recombinant HADH2, NADH fluorescence, beta-hydroxybutyryl-CoA; Potency, µM (highest dose often 57.1 µM), inactives show at the highest dose activity change, negative = inhibition, usual class: inhibitors; further: potency means the concentration at half of the fitted maximal effect; on the % scale 0 is the no-effect control and ±100 the full control effect; nearly all actives have a fitted effect of over 60% in size
Target sequence (Q99714 whole entry, looked up, one chain of several): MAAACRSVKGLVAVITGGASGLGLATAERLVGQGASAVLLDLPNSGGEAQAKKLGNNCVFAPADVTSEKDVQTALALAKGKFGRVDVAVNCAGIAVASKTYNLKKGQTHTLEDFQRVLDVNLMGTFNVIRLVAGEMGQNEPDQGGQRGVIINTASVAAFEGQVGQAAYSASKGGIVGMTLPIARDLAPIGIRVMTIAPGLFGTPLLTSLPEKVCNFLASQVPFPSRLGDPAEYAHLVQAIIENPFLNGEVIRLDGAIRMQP
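E. coli-expressed His-tagged HADH2 tested at 20 nM in alkaline Tris buffer (pH 9.0); oxidation of 90 uM beta-hydroxybutyryl-CoA with 1 mM NAD+ tracked fluorimetrically for 4 min.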
AID923 – qHTS Assay for Allosteric/Competitive Inhibitors of Caspase-1: Spectroscopic Profiling in AFC Spectral Region; 1.1% of 75,000 active; compound fluorescence, AFC spectral region (405/520 nm); Potency, µM (top dose mostly 57.5 µM), inactives show at the top dose fluorescence increase, hits mostly activators; AID 923, 2007; further: potency means the concentration at half of the fitted maximal effect; 0% is about no effect
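Titrations up to 57 uM read every 20 sec for 3 min (405/520 nm) with 50 nM caspase 1 and 5 uM Ac-WEHD-AFC, pH 7.5 HEPES buffer. Fluorescence-vs-time intercept gave baseline, scaled against on-plate AFC standard.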
A350 autofl – qHTS Assay for Spectroscopic Profiling in A350 Spectral Region; Compound autofluorescence, 340/450 nm, Alexa 350 dye-equivalents; active compounds read high; max dye-equivalent concentration, M; 11% of 59,000 active; in the data active means max dye-equivalent concentration above about 10 nM; inconclusive means mostly about 1.1 nM to 9.6 nM
4MU fluor – qHTS Assay for Spectroscopic Profiling in 4-MU Spectral Region. max dye-equivalent concentration, M. 11% of 59,000 active. compound autofluorescence, 340/450 nm, 4-MU equivalents; active compounds read high. AID 589, 2007; in the data active means max dye-equivalent concentration above about 10 nM; inconclusive means mostly about 1.1 nM to 9.6 nM
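Intrinsic fluorescence at 340/450 nm (ex/em) was read after 15 min at room temperature in pH 8.0, 100 mM Tris. Each compound concentration expressed as 4-MU-equivalent concentration from a six-point 4-MU standard series on each plate.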
CRE-bla Fsk – Cell signaling CRE-BLA (Fsk stim) | CHO CRE-bla reporter (cAMP response element driving beta-lactamase), forskolin EC10, beta-lactamase ratio | 2.5% of 71,000 active | Potency, µM (doses to about 38.2 µM), without a hit: at the top dose activity change, negative = inhibition, most hits filed as activators; active means well fitted activation curve with a large enough effect in the signal ratio, with a control signal flat, not every such curve was filed as active; inconclusive means small, poorly fitted or top-dose-only effect, or effect the other way, or a change in a side signal; the % refers to the signal ratio; further: potency means the concentration at half of the fitted maximal effect; % of control where 0% means no effect
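The 460nm/530nm emission ratio after CCF4 loading defined %Activity, from which AC50 values were obtained. CRE-bla CHO cells received compound dilution series together with an EC10 level of NKH 477 for 3 hours at 37 degrees Celsius.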
Active calls of the source: *; i = inactive; ? = inconclusive; . = no result given; [ ] = another dose, or the depositor's remark. This is a sample that favours compounds with a hit; in the whole collection about 14% have one here. Unless noted, the call rests on the fitted dose curve; in most records, active means well fitted curve in the direction sought with a large enough effect; inconclusive means small, poorly fitted or top-dose-only effect, or another doubt; inactive means no such curve, though single readings can be large; an effect the other way counts as inactive or inconclusive.

SMILES | HSD17B inhib | HADH2 inh | AID923 | A350 autofl | 4MU fluor | CRE-bla Fsk
N#Cc1sc2nc3c(c(-c4cccnc4)c2c1N)CCC3 | -7% | -3% | 2% | ? | ? | ?
OC(COc1ccc(OCc2ccccc2)cc1)CN1CCCCC1 (stereo not given) | ? | 17% | 2% | 4.5e-07M* | 4e-07M* | -4%
c1cncc(-c2cc(-c3cc(-c4cccnc4)n[nH]3)[nH]n2)c1 | -3%[11.4 µM] | 3%[11.4 µM] | 1%[11.5 µM] | i | i | 8%[7.6 µM]
CC(=O)N1CCC2(CC1)CN(c1cccc(-c3ccccc3)c1)C2 | 32µM* | -7% | 2% | i | i | 9%
Cc1ccc(-c2nn(CCC(=O)NCC3CCCO3)c(=O)c3ccccc23)cc1 (stereo not given) | . | . | . | i | i | .
COc1ccc(CCn2c(=O)[nH]c3cc(C(=O)NCCCN4CCOCC4)ccc3c2=O)cc1OC | 7% | 5% | 1% | i | i | 12%
O=C(Cn1cnc2c(cnn2-c2ccccc2)c1=O)c1ccc(Cl)cc1 | 9% | 7% | -1% | . | . | -3%
CCN(Cc1cc2cc(OC)ccc2[nH]c1=O)C(=O)Cc1ccc(OC)cc1 | ? | -11% | 2% | 1.7e-07M* | 1.4e-07M* | ?
N#CC(C#N)=c1ccc2c(c1)N1C3=C(CCCC3)CC3CCCCC31N=2 (stereo not given) | -4% | 15% | 1% | i | i | 11%
COc1ccc2c(c1)N(C[C@@H](C)CN(C)C)c1ccccc1S2 | 0%[25.6 µM] | 3%[25.6 µM] | -3%[25.7 µM] | 2.7e-08M* | 2.9e-08M* | -10%[17.1 µM]
COc1ccc(OCC(O)Cn2c(Br)nc3c2c(=O)[nH]c(=O)n3C)cc1 (stereo not given) | -2% | 4% | 7% | 7.8e-08M* | 8.2e-08M* | ?
Clc1ccc(C2=Nn3c(nnc3-c3n[nH]c4c3CCC4)SC2)cc1 | -12% | 13% | 0% | 3e-08M* | 2.7e-08M* | 2.5µM*
CC1Cc2cc(/C(O)=C3\C(=O)C(=O)N(CCN(C)C)C3c3ccccc3F)ccc2O1 (stereo not given) | 1% | -6% | -1% | 2.5e-08M* | 1.9e-08M* | -9%
CN1CCCC2(CCN(C(=O)c3cccc(F)c3)CC2)C1 | -3% | 3% | 0% | i | i | -3%
CC(C)(C)OC(=O)[C@H]([C@@H]1N[C@@H](C(=O)O)C(C)(C)S1)N1C(=O)c2ccccc2C1=O | 2%[11.4 µM] | 6%[11.4 µM] | -1%[11.5 µM] | 5.4e-08M* | 4.8e-08M* | 3%[7.6 µM]
CC[C@H]1C2=C3C(CC[C@H]4C(OC)OC[C@](C)([C@@H]34)N(C(=O)OC(C)(C)C)C2)C(CO)C1CO (stereo not given in full) | 17% | 2% | 0% | . | . | -1%
O=C(O)c1ccc(C(=O)O)c(C(=O)O)c1.[NH-][C@@H]1CCCC[C@@H]1[NH-].[Pt] | -6%[11.4 µM] | -28%[11.4 µM] | 0%[11.5 µM] | i | i | 15%[7.6 µM]
COCCNc1ncnc2ccc(-c3ccoc3)cc12 | 32µM* | ? | 14% | 6.2e-08M* | 6.1e-08M* | -20%
CN(C)c1cccc(C(=O)n2cc(C(=O)c3cc(F)ccc3O)cn2)c1 | ? | -9% | 0% | 1.6e-08M* | ? | -13%
CC(=O)N1CCN(C(=O)CNc2cc(C(F)(F)F)ccc2OCC(F)(F)F)CC1 | 1% | -8% | 0% | i | i | 2%
O=C(Nc1ccc2oc(=O)ccc2c1)c1cccnc1 | ? | -14% | -1% | 1.4e-08M* | 1.4e-08M* | 5%
c1ccc(-c2nc3ccccc3s2)nc1 | ? | -3% | 1% | ? | ? | 18%
O=[N+]([O-])c1cc(Cc2cc([N+](=O)[O-])c3cccnc3c2O)c(O)c2ncccc12 | ? | ? | 4%[11.5 µM] | ? | i | -1%[7.6 µM]
c1ccc(-c2cccc(N3CC[C@@]4(CCCNC4)C3)c2)cc1 | 25µM* | 1% | -1% | i | i | 19%
COc1ccc2cc(CN(Cc3cccnc3)S(=O)(=O)c3ccccc3)c(=O)[nH]c2c1 | 25µM* | 23% | -3% | ? | ? | 3%
SMILES | HSD17B inhib | HADH2 inh | AID923 | A350 autofl | 4MU fluor | CRE-bla Fsk
COc1ccc(-c2cc(C(F)(F)F)nc(N3CCN(C)CC3)n2)cc1 | -8% | -7% | 1% | ? | 1e-08M* | ?
COc1ccc(C(=O)N2CCC[C@@]3(CCN(Cc4ccncc4)C3)C2)cc1 | -1% | 9% | 1% | i | i | 3%
CCc1nc(N2CCCC2)c(C#N)c2c1CCCC2 | . | . | . | 1.8e-07M* | 1.7e-07M* | .
Cc1ccc2c(c1)-c1cc(C)nn1C(c1ccc3c(c1)OCO3)N2 (stereo not given) | 25µM* | -5% | -3% | 2.8e-08M* | 2.8e-08M* | ?
CC(=O)c1c(C(C)=O)c(C)n(NC(=O)c2ccccc2O)c1C | -17% | -16% | 1% | 1.3e-08M* | ? | -6%
C#CC1(O)CC(C)NCC1(C)CCC#N (stereo not given) | 14% | 5% | 2% | i | i | -1%
Cc1[nH]c(=O)[nH]c(=O)c1S(=O)(=O)N1CCCC1 | . | . | . | i | i | .
Cc1cc2cc(CN(CCCO)S(=O)(=O)c3cccc4nsnc34)c(=O)[nH]c2cc1C | -5% | -2% | 0% | i | i | ?
CC1(C)NC(=O)N(CC(O)CN2C(=O)CCC2=O)C1=O (stereo not given) | 0% | 18% | -1% | i | i | 0%
CCN1CCN(C(=O)c2cc3c(=O)oc4ccc(C)cc4c3s2)CC1 | -2% | -1% | -2% | . | . | 2.5µM*
COC(=O)C1=C(C)N(Cc2ccccc2)c2c(C(=O)OC)c(C(=O)OC)c(C(=O)OC)c(=O)n2C1c1ccccc1 (stereo not given) | 7%[11.4 µM] | 8%[11.4 µM] | 1%[11.5 µM] | . | . | .
NCc1nnn(Cc2ccccc2)c1N | 11%[11.4 µM] | 11%[11.4 µM] | 3%[11.5 µM] | 1.3e-08M* | 1.2e-08M* | -4%[7.6 µM]
O=c1c(-c2ccc3c(c2)OCCO3)coc2c(CN3CCOCC3)c(O)ccc12 | ? | 3% | -1% | 1.2e-07M* | 8.9e-08M* | -9%
CC(C)[C@@H](CC(=O)N[C@@H]1CCCC[C@H]1C(=O)N[C@H](CC(=O)N[C@@H](CCC(=O)O)CC(=O)O)Cc1ccccc1)NC(=O)C[C@H](Cc1c[nH]c2ccccc12)NC(=O)[C@@H]1CNCC[C@H]1N | . | -10% | . | . | . | -11%
O=C(NCCCN1CCc2ccccc2C1)C1CCN(S(=O)(=O)N2CCCC2)CC1 | 1% | -7% | 1% | ? | i | -22%
O=C1CCCC2=C1C(c1ccccc1O)C1=C(CCCC1=O)O2 | 5% | 0% | 1% | i | i | -14%
Cc1cccn2cc(-c3ccc(F)cc3)nc12 | 32µM* | ? | 3% | . | . | 1%
C[C@@H](CS(=O)(=O)Cc1ccccc1)C(N)=O | 4%[11.4 µM] | 10%[11.4 µM] | 0%[11.5 µM] | i | i | -1%[7.6 µM]
